Measurements published in PubChem BioAssay AID1159580 (chemical genetic matrix, 2015).
Values joined by “and” are separate entries in the source; they are usually repeats but may differ in a detail not shown here. Equal entries are not always repeated. About 2,000 (36%) of roughly 5,500 compounds were called active. About 18% were inconclusive and are not listed. Rule as the data show it: active = normalized growth mostly below about 0.91 (no sharp cut-off); inconclusive = no clear call, values can overlap the other calls; inactive = mostly above about 0.92. The list shows a part of the results.

Test: chemical genetic growth profiling, strain panel (AID 1159580);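 also: tested at 20 µM; growth read once vehicle control cultures reached saturation at 30 °C; 1 = growth at the plate median or of vehicle wells; lower values mean less growth of the strain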
Conditions: S. cerevisiae deletion strains, growth OD

Measured: normalized growth

CCN1CCN(C(=O)NC(C(=O)N[C@@H]2C(=O)N3[C@@H]2SC(C)(C)[C@@H]3C(=O)O)c2ccccc2)C(=O)C1=O (stereo partly specified)
inactive: locus YAL013W, strain DEP1, stronger effect = lower value 1.01 | locus YAL021C, strain ccr4, stronger effect = lower value 1 | locus YAL026C, strain drs2, stronger effect = lower value 0.999 | locus YAL030W, strain snc1, stronger effect = lower value 1.01 | locus YBL061C, strain skt5, stronger effect = lower value 0.999 | locus YBR009C, strain hhf1, stronger effect = lower value 1.02 | locus YBR021W, strain FUR4, stronger effect = lower value 1.01 | locus YBR023C, strain chs3, stronger effect = lower value 1.01 | locus YBR171W, strain sec66, stronger effect = lower value 1 | locus YBR229C, strain ROT2, stronger effect = lower value 1.01 | locus YBR231C, strain swc5, stronger effect = lower value 0.98 | locus YBR279W, strain paf1, stronger effect = lower value 1 | locus YCL011C, strain gbp2, stronger effect = lower value 1.02 | locus YCL016C, strain dcc1, stronger effect = lower value 1 | locus YCL029C, strain bik1, stronger effect = lower value 1.02 | locus YCL061C, strain MRC1, stronger effect = lower value 0.995 | locus YCL069W, strain vba3, stronger effect = lower value 0.99 | locus YCR088W, strain abp1, stronger effect = lower value 1 | locus YDL005C, strain med2, stronger effect = lower value 0.988 | locus YDL035C, strain GPR1, stronger effect = lower value 0.988 | locus YDL040C, strain nat1, stronger effect = lower value 0.989 | locus YDL074C, strain BRE1, stronger effect = lower value 0.993 | locus YDL101C, strain DUN1, stronger effect = lower value 1.02 | locus YDL134C, strain PPH21, stronger effect = lower value 1.01 | locus YDL185W, strain tfp1, stronger effect = lower value 1.02 | locus YDL192W, strain arf1, stronger effect = lower value 1.01 | locus YDR001C, strain nth1, stronger effect = lower value 0.991 | locus YDR069C, strain doa4, stronger effect = lower value 0.997 | locus YDR101C, strain arx1, stronger effect = lower value 1.01 | locus YDR137W, strain rgp1, stronger effect = lower value 0.975 | locus YDR150W, strain NUM1, stronger effect = lower value 1.02 | locus YDR159W, strain sac3, stronger effect = lower value 1 | locus YDR162C, strain NBP2, stronger effect = lower value 0.997 | locus YDR195W, strain ref2 0.959 | locus YDR297W, strain sur2, stronger effect = lower value 0.996 | locus YDR318W, strain mcm21, stronger effect = lower value 1.02 | locus YDR334W, strain swr1, stronger effect = lower value 1 | locus YDR335W, strain msn5, stronger effect = lower value 0.999 | locus YDR388W, stronger effect = lower value 1.01 | locus YDR392W, strain spt3, stronger effect = lower value 1.03 | locus YDR502C, strain sam2, stronger effect = lower value 1.01 | locus YEL003W, strain gim4, stronger effect = lower value 1.01 | locus YEL037C, strain rad23, stronger effect = lower value 0.997 | locus YEL061C, strain CIN8 (second series), stronger effect = lower value 1 | locus YEL061C, strain CIN8, stronger effect = lower value 1.01 | locus YER015W, strain faa2, stronger effect = lower value 0.992 | locus YER016W, strain bim1, stronger effect = lower value 1 | locus YER110C, stronger effect = lower value 1.02 | locus YER111C, strain swi4, stronger effect = lower value 1 | locus YER155C, strain BEM2 (second series), stronger effect = lower value 0.993 | locus YER155C, strain BEM2, stronger effect = lower value 0.991 | locus YER167W, strain BCK2, stronger effect = lower value 1.01 | locus YFR010W, strain ubp6, stronger effect = lower value 0.984 | locus YGL078C, strain dbp3, stronger effect = lower value 1.01 | locus YGL086W, strain mad1, stronger effect = lower value 1.02 | locus YGL167C, strain pmr1, stronger effect = lower value 1 | locus YGL173C, strain kem1, stronger effect = lower value 0.991 | locus YGL227W, strain vid30, stronger effect = lower value 0.989 | locus YGL240W, strain doc1, stronger effect = lower value 0.975 | locus YGL248W, strain PDE1, stronger effect = lower value 1.01 | locus YGL253W, strain hxk2, stronger effect = lower value 0.999 | locus YGR078C, strain PAC10, stronger effect = lower value 1.02 | locus YGR135W, strain pre9, stronger effect = lower value 1 | locus YGR229C, strain SMI1, stronger effect = lower value 1 | locus YGR252W, strain gcn5, stronger effect = lower value 1.01 | locus YHR013C, strain ard1, stronger effect = lower value 0.975 | locus YHR027C, strain rpn1, stronger effect = lower value 0.996 | locus YHR030C, strain SLT2, stronger effect = lower value 1.01 and 1 | locus YHR079C, strain IRE1 (second series), stronger effect = lower value 1.02 | locus YHR079C, strain IRE1, stronger effect = lower value 1.01 | locus YHR094C, strain hxt1, stronger effect = lower value 1.01 | locus YHR129C, strain ARP1, stronger effect = lower value 1 | locus YHR142W, strain chs7, stronger effect = lower value 0.998 | locus YHR200W, strain rpn10, stronger effect = lower value 1.01 | locus YIL066C, strain RNR3, stronger effect = lower value 1.01 | locus YIL073C, strain SPO22, stronger effect = lower value 1.05 | locus YIL125W, strain kgd1, stronger effect = lower value 1.01 | locus YIR030C, strain dcg1, stronger effect = lower value 1.01 | locus YJL092W, strain hpr5, stronger effect = lower value 1 | locus YJL095W, strain BCK1 (second series), stronger effect = lower value 1 | locus YJL095W, strain BCK1, stronger effect = lower value 1 and 0.999 | locus YJL115W, strain asf1, stronger effect = lower value 0.996 | locus YJL129C, strain trk1, stronger effect = lower value 0.993 | locus YJL134W, strain LCB3, stronger effect = lower value 1.01 | locus YJL154C, strain vps35, stronger effect = lower value 1 | locus YJL164C, strain tpk1, stronger effect = lower value 0.99 | locus YJL166W, strain qcr8, stronger effect = lower value 0.992 | locus YJL168C, strain set2, stronger effect = lower value 1.01 | locus YJL187C, strain SWE1 (second series), stronger effect = lower value 1.03 | locus YJR043C, strain POL32, stronger effect = lower value 0.994 | locus YJR066W, strain TOR1, stronger effect = lower value 0.953
